Reference: ChEMBL document CHEMBL3988442, “University of Dundee, Small-Polar-MMV Screening Library” (2021)
For part of these data: Results with a measured potency or affinity are listed apart.

Key:
Parameters in all cases: scale not given: direction of the effect not stated beside the values
[1] = biological target: Protein translocase subunit SecA (Escherichia coli (strain K12)) (UniProt P10408); assay: Assay to Identify E. coli SecA ATPase Inhibitors; format: functional; details: 30 µM
[2] = biological target: T1, Ubiquitin-activating enzyme e1, putative (Leishmania donovani (strain BPK282A1)) (UniProt E9BSI1); assay: Leishmania donovani Ubiquitin Activating Enzyme (LdE1); format: functional; details: 30 µM
T1 sequence (whole entry): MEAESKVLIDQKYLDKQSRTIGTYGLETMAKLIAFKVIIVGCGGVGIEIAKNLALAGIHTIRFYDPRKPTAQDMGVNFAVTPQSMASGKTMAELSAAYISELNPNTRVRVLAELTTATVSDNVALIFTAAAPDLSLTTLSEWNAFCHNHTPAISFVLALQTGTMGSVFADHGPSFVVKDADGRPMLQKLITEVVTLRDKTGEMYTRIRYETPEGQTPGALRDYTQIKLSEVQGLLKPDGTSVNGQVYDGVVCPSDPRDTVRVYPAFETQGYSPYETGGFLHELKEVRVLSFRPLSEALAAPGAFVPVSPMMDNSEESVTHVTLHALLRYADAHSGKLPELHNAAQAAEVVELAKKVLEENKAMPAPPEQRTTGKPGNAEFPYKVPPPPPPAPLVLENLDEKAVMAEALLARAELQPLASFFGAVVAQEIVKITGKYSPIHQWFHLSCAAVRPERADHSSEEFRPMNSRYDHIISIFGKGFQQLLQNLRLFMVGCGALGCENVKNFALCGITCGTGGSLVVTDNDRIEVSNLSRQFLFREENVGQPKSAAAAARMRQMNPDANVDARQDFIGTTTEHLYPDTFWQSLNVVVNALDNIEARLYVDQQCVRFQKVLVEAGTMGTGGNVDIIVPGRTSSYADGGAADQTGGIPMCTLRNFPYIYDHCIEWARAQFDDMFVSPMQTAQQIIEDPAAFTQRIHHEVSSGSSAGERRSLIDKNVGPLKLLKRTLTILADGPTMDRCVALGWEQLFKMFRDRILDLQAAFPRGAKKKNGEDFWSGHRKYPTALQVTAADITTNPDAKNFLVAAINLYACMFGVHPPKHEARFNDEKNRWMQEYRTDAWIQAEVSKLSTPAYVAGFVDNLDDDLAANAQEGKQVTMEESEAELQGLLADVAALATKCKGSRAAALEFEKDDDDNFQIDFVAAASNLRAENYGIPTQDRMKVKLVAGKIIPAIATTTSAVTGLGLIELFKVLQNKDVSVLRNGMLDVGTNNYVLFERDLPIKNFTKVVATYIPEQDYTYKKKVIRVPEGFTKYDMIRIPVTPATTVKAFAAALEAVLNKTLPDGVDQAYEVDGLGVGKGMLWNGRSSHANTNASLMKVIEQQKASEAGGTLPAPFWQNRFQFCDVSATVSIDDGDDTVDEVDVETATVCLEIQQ

[3] = biological target: Sialic acid-binding Ig-like lectin 9 (Homo sapiens) (UniProt Q9Y336); assay: Hs-Siglec9 ALPHAscreen SOP 20170721; details: 10 µM
Trypanosoma cruzi = assay: Trypanosoma cruzi phosphomannomutase and mannose-1-phosphate guanylyltransferase assay; format: functional; details: 10 µM
[4] = biological target: T2, Arginase-2, mitochondrial (Homo sapiens) (UniProt P78540); assay: in vitro enzyme assay to detect the production of urea directly proportional to the activity of Arginase II; format: functional; details: 33.3 µM; further: in the data most compounds retested in dose-response had high values
T2 sequence (whole entry): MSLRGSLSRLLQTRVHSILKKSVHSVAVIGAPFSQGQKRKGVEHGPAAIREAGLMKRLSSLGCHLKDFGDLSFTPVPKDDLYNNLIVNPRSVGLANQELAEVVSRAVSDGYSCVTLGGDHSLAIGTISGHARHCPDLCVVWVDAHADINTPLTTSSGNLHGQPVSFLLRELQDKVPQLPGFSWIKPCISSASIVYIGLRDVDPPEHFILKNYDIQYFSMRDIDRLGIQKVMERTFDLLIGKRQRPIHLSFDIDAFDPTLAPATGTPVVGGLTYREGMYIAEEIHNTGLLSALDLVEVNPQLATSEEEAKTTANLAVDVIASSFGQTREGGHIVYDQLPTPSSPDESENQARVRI

[5] = biological target: T3, Proteasome subunit beta (Trypanosoma cruzi) (UniProt O96673); assay: Trypanosoma cruzi proteasome chymotrypsin-like activity (TcProtChymo) assay.; further: in the data most compounds retested in dose-response had high values; format: functional; details: 9.37 µM
T3 sequence (whole entry): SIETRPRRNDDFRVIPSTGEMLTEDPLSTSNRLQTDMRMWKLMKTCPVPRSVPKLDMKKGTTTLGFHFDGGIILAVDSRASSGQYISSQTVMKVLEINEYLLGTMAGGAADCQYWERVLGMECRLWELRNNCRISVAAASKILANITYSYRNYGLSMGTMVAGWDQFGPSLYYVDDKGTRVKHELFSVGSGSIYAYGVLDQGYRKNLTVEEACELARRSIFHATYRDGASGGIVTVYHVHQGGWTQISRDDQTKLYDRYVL

Homo sapiens = species on record: Homo sapiens; assay: To identify inhibition of the IFN signalling (Jak-Stat) pathway via expression of an eGFP reporter gene under the control of an IFN-stimulated response element (ISRE) containing MxA promoter.; format: functional; details: 30 µM
[6] = biological target: T4, Tyrosyl-tRNA synthetase, putative (Trypanosoma cruzi (strain CL Brener)) (UniProt Q4DSP6); assay: Trypanosoma cruzi tyrosyl tRNA synthetase (TcYRS) _High Tyrosine SOP; format: functional; details: 30 µM; further: in the data most compounds retested in dose-response had high values
T4 sequence (whole entry): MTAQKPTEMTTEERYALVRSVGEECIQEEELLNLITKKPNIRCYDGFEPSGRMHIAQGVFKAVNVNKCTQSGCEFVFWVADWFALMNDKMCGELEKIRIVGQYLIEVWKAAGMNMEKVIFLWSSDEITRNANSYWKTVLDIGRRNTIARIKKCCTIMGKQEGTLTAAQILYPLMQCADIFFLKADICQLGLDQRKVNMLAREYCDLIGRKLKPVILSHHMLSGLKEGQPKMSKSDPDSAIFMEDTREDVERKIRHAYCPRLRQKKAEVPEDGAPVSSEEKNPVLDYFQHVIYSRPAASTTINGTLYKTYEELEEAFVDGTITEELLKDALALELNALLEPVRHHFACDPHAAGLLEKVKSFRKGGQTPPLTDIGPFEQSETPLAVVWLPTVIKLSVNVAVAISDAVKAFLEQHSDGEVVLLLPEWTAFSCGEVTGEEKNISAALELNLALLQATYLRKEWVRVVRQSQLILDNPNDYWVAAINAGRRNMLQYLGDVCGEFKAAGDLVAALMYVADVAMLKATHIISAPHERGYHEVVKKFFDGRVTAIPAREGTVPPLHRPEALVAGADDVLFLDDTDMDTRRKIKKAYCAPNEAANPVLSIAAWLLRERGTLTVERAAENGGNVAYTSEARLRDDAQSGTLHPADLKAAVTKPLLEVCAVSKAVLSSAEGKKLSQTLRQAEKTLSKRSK

[7] = biological target: T4, Tyrosyl-tRNA synthetase, putative (Trypanosoma cruzi (strain CL Brener)); assay: Trypanosoma cruzi tyrosyl tRNA synthetase (TcYRS) SOP; format: functional; details: 30 µM
[8] = biological target: Chromo domain-containing protein 1 (Saccharomyces cerevisiae (strain ATCC 204508 / S288c) (Baker's yeast)) (UniProt P32657); assay: ScCHD-1 Enzyme Inhibition Assay; format: functional; details: 30 µM; further: in the data most compounds retested in dose-response had high values
Sequence of Chromo domain-containing protein 1 (Saccharomyces cerevisiae (strain ATCC 204508 / S288c) (Baker's yeast)) (P32657 whole entry, the tested form may be a part): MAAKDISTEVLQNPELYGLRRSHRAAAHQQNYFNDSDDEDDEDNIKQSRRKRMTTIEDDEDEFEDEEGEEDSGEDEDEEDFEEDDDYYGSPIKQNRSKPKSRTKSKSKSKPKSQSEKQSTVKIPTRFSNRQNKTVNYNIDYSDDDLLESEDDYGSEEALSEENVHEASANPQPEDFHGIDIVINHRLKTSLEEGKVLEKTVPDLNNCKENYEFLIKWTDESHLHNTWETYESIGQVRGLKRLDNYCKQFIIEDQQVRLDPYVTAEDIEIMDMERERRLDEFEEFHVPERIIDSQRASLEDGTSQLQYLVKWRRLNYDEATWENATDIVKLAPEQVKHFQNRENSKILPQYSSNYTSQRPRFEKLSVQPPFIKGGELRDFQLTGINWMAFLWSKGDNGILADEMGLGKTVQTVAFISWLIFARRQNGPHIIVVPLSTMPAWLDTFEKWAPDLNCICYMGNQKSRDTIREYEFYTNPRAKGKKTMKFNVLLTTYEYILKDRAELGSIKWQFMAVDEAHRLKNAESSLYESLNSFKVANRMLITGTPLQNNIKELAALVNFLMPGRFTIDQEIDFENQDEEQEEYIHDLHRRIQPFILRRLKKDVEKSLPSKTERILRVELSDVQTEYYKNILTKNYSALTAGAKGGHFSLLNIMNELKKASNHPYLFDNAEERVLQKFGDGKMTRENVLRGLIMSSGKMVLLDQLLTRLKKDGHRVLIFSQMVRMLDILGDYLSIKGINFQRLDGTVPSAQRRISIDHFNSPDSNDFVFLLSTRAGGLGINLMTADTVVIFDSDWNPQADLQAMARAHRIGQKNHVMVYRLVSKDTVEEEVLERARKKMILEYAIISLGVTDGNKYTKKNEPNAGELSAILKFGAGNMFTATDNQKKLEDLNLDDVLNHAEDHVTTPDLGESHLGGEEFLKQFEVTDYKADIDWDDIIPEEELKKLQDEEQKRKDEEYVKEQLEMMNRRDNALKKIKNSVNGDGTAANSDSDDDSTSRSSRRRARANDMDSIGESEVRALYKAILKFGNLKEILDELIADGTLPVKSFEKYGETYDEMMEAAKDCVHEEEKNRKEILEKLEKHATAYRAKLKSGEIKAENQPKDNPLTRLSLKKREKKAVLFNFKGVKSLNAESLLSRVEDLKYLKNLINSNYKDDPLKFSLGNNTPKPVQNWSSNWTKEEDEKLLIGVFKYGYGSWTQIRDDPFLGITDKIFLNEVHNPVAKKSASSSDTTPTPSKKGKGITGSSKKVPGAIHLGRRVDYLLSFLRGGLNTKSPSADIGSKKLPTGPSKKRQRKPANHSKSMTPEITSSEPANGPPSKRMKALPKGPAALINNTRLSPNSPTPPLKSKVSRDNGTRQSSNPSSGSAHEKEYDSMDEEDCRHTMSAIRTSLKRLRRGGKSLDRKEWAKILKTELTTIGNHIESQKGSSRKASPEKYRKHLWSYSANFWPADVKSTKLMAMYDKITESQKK

Sequence of Sialic acid-binding Ig-like lectin 9 (Homo sapiens) (Q9Y336 whole entry): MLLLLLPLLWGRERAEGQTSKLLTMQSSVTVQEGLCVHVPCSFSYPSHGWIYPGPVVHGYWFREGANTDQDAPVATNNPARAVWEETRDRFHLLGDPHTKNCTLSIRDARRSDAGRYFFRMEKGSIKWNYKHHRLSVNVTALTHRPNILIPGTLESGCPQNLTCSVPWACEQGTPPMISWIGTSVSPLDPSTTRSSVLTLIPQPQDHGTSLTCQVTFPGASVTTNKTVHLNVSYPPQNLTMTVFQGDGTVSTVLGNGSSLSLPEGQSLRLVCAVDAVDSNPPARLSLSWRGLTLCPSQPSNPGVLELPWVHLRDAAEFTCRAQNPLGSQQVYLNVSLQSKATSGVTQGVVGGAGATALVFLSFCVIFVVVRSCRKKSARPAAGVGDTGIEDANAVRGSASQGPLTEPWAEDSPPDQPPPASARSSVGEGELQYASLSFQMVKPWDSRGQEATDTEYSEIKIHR
Sequence of Protein translocase subunit SecA (Escherichia coli (strain K12)) (P10408 whole entry): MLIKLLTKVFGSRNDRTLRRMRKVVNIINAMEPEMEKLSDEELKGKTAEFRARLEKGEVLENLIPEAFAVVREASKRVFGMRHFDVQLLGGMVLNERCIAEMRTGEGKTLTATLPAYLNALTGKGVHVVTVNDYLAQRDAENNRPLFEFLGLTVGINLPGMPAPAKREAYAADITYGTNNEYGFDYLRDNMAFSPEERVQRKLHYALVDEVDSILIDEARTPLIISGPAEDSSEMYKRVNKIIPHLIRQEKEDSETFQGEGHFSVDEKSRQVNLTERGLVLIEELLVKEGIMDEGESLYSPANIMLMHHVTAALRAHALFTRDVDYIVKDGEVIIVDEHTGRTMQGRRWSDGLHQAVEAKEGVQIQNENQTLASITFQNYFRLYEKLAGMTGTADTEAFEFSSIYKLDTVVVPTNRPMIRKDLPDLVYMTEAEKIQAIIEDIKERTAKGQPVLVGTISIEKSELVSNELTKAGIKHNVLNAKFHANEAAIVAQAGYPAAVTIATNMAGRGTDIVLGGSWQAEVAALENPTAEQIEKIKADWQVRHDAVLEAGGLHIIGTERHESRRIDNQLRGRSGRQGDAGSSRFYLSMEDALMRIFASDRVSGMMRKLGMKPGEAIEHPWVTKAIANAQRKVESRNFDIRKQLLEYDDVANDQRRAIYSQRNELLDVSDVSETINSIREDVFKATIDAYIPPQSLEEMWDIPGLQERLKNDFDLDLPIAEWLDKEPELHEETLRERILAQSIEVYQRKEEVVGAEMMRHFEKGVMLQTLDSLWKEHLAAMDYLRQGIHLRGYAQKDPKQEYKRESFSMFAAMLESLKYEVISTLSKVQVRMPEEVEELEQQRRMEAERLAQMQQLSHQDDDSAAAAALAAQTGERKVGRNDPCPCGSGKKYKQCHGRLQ

| SMILES | Percent Effect [1] | Percent Effect [2] | Percent Effect [3] | Percent Effect (Trypanosoma cruzi) | Percent Effect [4] | Percent Effect [5] | Percent Effect (Homo sapiens) | Percent Effect [6] | Percent Effect [7] | Percent Effect [8] |
| --- | --- | --- | --- | --- | --- | --- | --- | --- | --- | --- |
| O=c1c2ccccc2nc2n1C(CSc1ccc(Cl)cc1Cl)CN2 (stereo not given) | -1.78% | 19.5% | -1.05% | -1.31% | 5.94% | 13.3% | 32.9% | 1.93% | 10% | -2.41% |
| Cc1nc(CN(C)C2CCN(CCCOc3ccccc3)C2)no1 (stereo not given) | 0.729% | 23.4% | -1.5% | 2.42% | -5.94% | 20.9% | 8.47% | 8.82% | 21.2% | -11.3% |
| CCCn1ncc2c(C(=O)Nc3n[nH]c(SC)n3)cc(C3CC3)nc21 | -0.744% | 14.7% | -0.527% | -0.395% | -13.7% | 11.8% | 13.4% | -10.6% | 17.5% | -26.6% |
| COc1cc(CNCc2ccc(NC(=O)NC(C)C)cc2)cc(OC)c1 | -1.27% | 15.6% | 5.02% | 6.9% | 10.4% | 16.1% | 33.6% | 8.82% | 30.6% | -10.7% |
| COC1CCCN(Cc2nc(Cc3ccccc3F)no2)C1 (stereo not given) | -7.36% | -5.41% | 1.17% | 2.04% | 1.75% | 1.71% | 3.24% | 5.85% | 14.6% | 0.44% |
| Cc1ccn(-c2cccc(C(=O)N3CCCC(n4ccnc4C)C3)c2)n1 (stereo not given) | -0.853% | 7.79% | 11.9% | -9.7% | -3.89% | 8.42% | 26.1% | 5.88% | 9.41% | -1.96% |
| Cc1cc(C)n(CC2CN(Cc3nc(-c4ccco4)no3)CCO2)n1 (stereo not given) | -4.45% | 23.4% | 7.28% | 5.78% | 1.43% | 8.25% | 12.5% | 5.88% | 23.5% | -11.8% |
| CCCn1[nH]cc/c1=N\C(=O)CN1CCc2cnc(CC)nc2C1 | 0.849% | 0% | 1.8% | -2.61% | 9.76% | 2.29% | 3.62% | 11.1% | 7.69% | 5.4% |
| CCn1cc(CN2CCCC(c3[nH]ncc3S(C)(=O)=O)C2)cn1 (stereo not given) | -3.37% | 14.7% | 8.19% | 2.56% | -0.885% | 7.55% | -4.1% | 4.23% | 15% | -23.9% |
| Cc1ncc(S(C)(=O)=O)c(C2CCCNC2)n1 (stereo not given) | -0.171% | 2.7% | 5.3% | -2.81% | 1.75% | 8.39% | 18.1% | 6.92% | 12.2% | 111% |
| Cc1cc(-c2nn(C)c(Cl)c2CN2Cc3ccccc3C(O)C2)no1 (stereo not given) | -0.14% | 24.3% | 18.2% | 11.2% | 20.6% | 6.34% | 47.5% | 3.72% | 4.88% | -1.98% |
| CC(C)c1cc(NC(=O)CN2CCC(N3CCCCC3)CC2)on1 | -2.28% | 20.8% | 11.8% | 6.53% | -1.43% | 9.3% | -6.15% | 11.8% | 32.9% | -5.62% |
| CCc1nc(CC(=O)N2CCCC2Cn2cccn2)cs1 (stereo not given) | -2.88% | 2.67% | 6.12% | 0.402% | 4.43% | 6.19% | -17.2% | 2.63% | 7.69% | -10% |
| Cc1cccnc1CNCC1(O)CCCN(CC2CCCCC2)C1=O (stereo not given) | -6.4% | 0% | -1.52% | -2.04% | -3.85% | 3.25% | 1.47% | 7.98% | 17.1% | 0.826% |
| CCn1nc2c(cc1=O)CN(Cc1nc(-c3ccsc3)no1)CC2 | -2.79% | 0% | 3.78% | -0.282% | 6.56% | 4.18% | 27.8% | 4.31% | 6.02% | -6.49% |
| CC(C)N1CCCC2(CCN(C(=O)CCCn3cncn3)C2)C1=O (stereo not given) | -5.4% | 5.41% | 6.04% | 7.27% | -1.75% | 15.1% | 19.6% | 7.98% | 12.2% | -6.32% |
| Cc1cc(C)n(C2CCCN(C(=O)c3c(C)c(C)n[nH]c3=O)C2)n1 (stereo not given) | -1.62% | 8% | 4.21% | -4.62% | 0.887% | 4.16% | 17.4% | 1.58% | 2.56% | -4.78% |
| Cc1cc(N2CCC(NC(=O)C3CC3)CC2)nc(-c2ccncc2)n1 | -0.846% | 23.4% | 0.849% | 2.98% | -1.43% | 13% | 9.23% | 12.8% | 35.3% | -0.543% |
| CC(C)OCCN(C)C(C)c1cccc(S(N)(=O)=O)c1 (stereo not given) | -5.89% | 7.79% | -5.22% | -3.36% | 2.66% | 1.05% | 15.1% | -1.96% | -2.35% | -1.17% |
| CNC(=O)COc1ccccc1CNC1CCc2ncnn2C1 (stereo not given) | -1.08% | 2.56% | -25.1% | 6.67% | -1.23% | 18.7% | 13.3% | 6.22% | 20.5% | 44.8% |
| Cc1nc(N2CCCC2)nc2c1CN(C(=O)N1CCOCC1)CC2 | -4.38% | 14.3% | 1.78% | 0.75% | 3.2% | 15.9% | 1.81% | 10.6% | 15% | -9.99% |
